{"source": "the supplement of paper PMC8728848", "binders": {"B1": {"name": "Gal 7 (Homo sapiens) (protein)", "chain": "MSNVPHKSSLPEGIRPGTVLRIRGLVPPNASRFHVNLLCGEEGGSDAALHFNPRLDTSEVVFNSKEGGSWGREERGPGVPFGRGQPFEVLIIASDDGFKAVVGDAQYHHFRHRLPLARVRLVEVGGDVQLDSVRIF"}}, "assay_in_all_cases": "glycan array binding signal (z-score within array); higher = stronger binding", "details_in_all_cases": "glycan notation: IUPAC condensed, linker removed", "key": {"[1]": {"biological_target": "Fuc(a1-2)Gal(b1-3)GlcNAc(b1-3)GalNAc", "method_in_brief": "(§1)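 The binding signal is a Z-score computed within each array. Data were drawn from 3228 arrays in the Consortium for Functional Glycomics database, restricted to those with a known protein sequence. Scores were averaged over arrays of the same protein sequence at different concentrations or buffers, and over linkers, and negative values can be taken as non-binding.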"}, "[2]": {"biological_target": "Fuc(a1-2)Gal(b1-4)Glc6S", "method_in_brief": "as §1"}, "[3]": {"biological_target": "Fuc(a1-2)Gal(b1-4)GlcNAc(b1-3)Gal(b1-4)GlcNAc", "method_in_brief": "as §1"}, "[4]": {"biological_target": "Fuc(a1-2)Gal(b1-4)GlcNAc(b1-3)Gal(b1-4)GlcNAc(b1-2)Man(a1-3)[Fuc(a1-2)Gal(b1-4)GlcNAc(b1-3)Gal(b1-4)GlcNAc(b1-2)Man(a1-6)]Man(b1-4)GlcNAc(b1-4)GlcNAc", "method_in_brief": "as §1"}, "[5]": {"biological_target": "Fuc(a1-2)Gal(b1-4)GlcNAc(b1-3)Gal(b1-4)GlcNAc(b1-3)Gal(b1-4)GlcNAc", "method_in_brief": "as §1"}, "[6]": {"biological_target": "Fuc(a1-2)Gal(b1-4)GlcNAc(b1-3)GalNAc", "method_in_brief": "as §1"}, "[7]": {"biological_target": "Fuc(a1-2)[Gal(a1-3)]Gal(b1-4)GlcNAc(b1-3)[Fuc(a1-2)[Gal(a1-3)]Gal(b1-4)GlcNAc(b1-6)]GalNAc", "method_in_brief": "as §1"}, "[8]": {"biological_target": "Fuc(a1-2)[Gal(a1-4)]Gal(b1-4)GalNAc", "method_in_brief": "as §1"}, "[9]": {"biological_target": "Fuc(a1-2)[GalNAc(a1-4)]Gal(b1-4)GlcNAc", "method_in_brief": "as §1"}, "[10]": {"biological_target": "Fuc(a1-3)[Gal(b1-4)]GlcNAc(b1-4)Gal(b1-4)[Fuc(a1-3)]GlcNAc", "method_in_brief": "as §1"}, "[11]": {"biological_target": "Fuc(a1-4)GlcNAc", "method_in_brief": "as §1"}, "[12]": {"biological_target": "Gal(a1-3)Gal(b1-3)Glc", "method_in_brief": "as §1"}, "[13]": {"biological_target": "Gal(a1-3)Gal(b1-4)GlcNAc(b1-6)GalNAc", "method_in_brief": "as §1"}, "[14]": {"biological_target": "Gal(a1-4)Gal(b1-3)GlcNAc(b1-2)Man(a1-3)[Gal(a1-4)Gal(b1-3)GlcNAc(b1-2)Man(a1-6)]Man(b1-4)GlcNAc(b1-4)GlcNAc", "method_in_brief": "as §1"}, "[15]": {"biological_target": "Gal(a1-4)Gal(b1-4)GlcNAc", "method_in_brief": "as §1"}, "[16]": {"biological_target": "Gal(b1-3)Gal", "method_in_brief": "as §1"}, "[17]": {"biological_target": "Gal(b1-3)Gal(b1-4)GlcNAc", "method_in_brief": "as §1"}, "[18]": {"biological_target": "Gal(b1-3)GalNAc", "method_in_brief": "as §1"}, "[19]": {"biological_target": "Gal(b1-3)GalNAc(b1-3)Gal(b1-4)GlcNAc", "method_in_brief": "as §1"}, "[20]": {"biological_target": "Gal(b1-3)GlcNAc(b1-3)GalNAc", "method_in_brief": "as §1"}, "[21]": {"biological_target": "Gal(b1-3)GlcNAc(b1-6)Gal(b1-4)GlcNAc", "method_in_brief": "as §1"}, "[22]": {"biological_target": "Gal(b1-3)[Fuc(a1-4)]GlcNAc(b1-3)Gal(b1-4)[Fuc(a1-3)]GlcNAc", "method_in_brief": "as §1"}, "[23]": {"biological_target": "Gal(b1-4)GalNAc(b1-3)[Fuc(a1-2)]Gal(b1-4)GlcNAc", "method_in_brief": "as §1"}, "[24]": {"biological_target": "Gal(b1-4)Glc6S", "method_in_brief": "as §1"}, "[25]": {"biological_target": "Gal(b1-4)GlcNAc(b1-2)[Gal(b1-4)GlcNAc(b1-6)]Man(a1-6)[Gal(b1-4)GlcNAc(b1-2)Man(a1-3)]Man(b1-4)GlcNAc(b1-4)[Fuc(a1-6)]GlcNAc", "method_in_brief": "as §1"}, "[26]": {"biological_target": "Gal(b1-4)GlcNAc(b1-2)[Gal(b1-4)GlcNAc(b1-6)]Man(a1-6)[GlcNAc(b1-4)][Gal(b1-4)GlcNAc(b1-2)Man(a1-3)]Man(b1-4)GlcNAc(b1-4)GlcNAc", "method_in_brief": "as §1"}, "[27]": {"biological_target": "Gal(b1-4)GlcNAc(b1-3)Gal(b1-4)GlcNAc(b1-2)Man(a1-3)[Gal(b1-4)GlcNAc(b1-3)Gal(b1-4)GlcNAc(b1-2)Man(a1-6)]Man(b1-4)GlcNAc(b1-4)GlcNAc", "method_in_brief": "as §1"}, "[28]": {"biological_target": "Gal(b1-4)GlcNAc(b1-3)Gal(b1-4)GlcNAc(b1-3)Gal(b1-4)GlcNAc", "method_in_brief": "as §1"}, "[29]": {"biological_target": "Gal(b1-4)GlcNAc(b1-3)Gal(b1-4)GlcNAc(b1-3)Gal(b1-4)GlcNAc(b1-2)Man(a1-3)[Gal(b1-4)GlcNAc(b1-3)Gal(b1-4)GlcNAc(b1-3)Gal(b1-4)GlcNAc(b1-2)Man(a1-6)]Man(b1-4)GlcNAc(b1-4)[Fuc(a1-6)]GlcNAc", "method_in_brief": "as §1"}}, "note": "Shown is part of a subset that was picked to be rich in the strongest signals.", "data": [{"binder": "B1", "values": [{"measurement": "glycan array binding signal (z-score)", "setting": "[1]", "value": -0.125}, {"measurement": "glycan array binding signal (z-score)", "setting": "[2]", "value": 0.834}, {"measurement": "glycan array binding signal (z-score)", "setting": "[3]", "value": 5.81}, {"measurement": "glycan array binding signal (z-score)", "setting": "[4]", "value": 5.09}, {"measurement": "glycan array binding signal (z-score)", "setting": "[5]", "value": 7.12}, {"measurement": "glycan array binding signal (z-score)", "setting": "[6]", "value": 0.082}, {"measurement": "glycan array binding signal (z-score)", "setting": "[7]", "value": -0.267}, {"measurement": "glycan array binding signal (z-score)", "setting": "[8]", "value": -0.319}, {"measurement": "glycan array binding signal (z-score)", "setting": "[9]", "value": -0.23}, {"measurement": "glycan array binding signal (z-score)", "setting": "[10]", "value": -0.214}, {"measurement": "glycan array binding signal (z-score)", "setting": "[11]", "value": -0.324}, {"measurement": "glycan array binding signal (z-score)", "setting": "[12]", "value": 1.04}, {"measurement": "glycan array binding signal (z-score)", "setting": "[13]", "value": -0.147}, {"measurement": "glycan array binding signal (z-score)", "setting": "[14]", "value": -0.011}, {"measurement": "glycan array binding signal (z-score)", "setting": "[15]", "value": -0.251}, {"measurement": "glycan array binding signal (z-score)", "setting": "[16]", "value": -0.328}, {"measurement": "glycan array binding signal (z-score)", "setting": "[17]", "value": -0.341}, {"measurement": "glycan array binding signal (z-score)", "setting": "[18]", "value": -0.006}, {"measurement": "glycan array binding signal (z-score)", "setting": "[19]", "value": 0.962}, {"measurement": "glycan array binding signal (z-score)", "setting": "[20]", "value": 0.04}, {"measurement": "glycan array binding signal (z-score)", "setting": "[21]", "value": -0.33}, {"measurement": "glycan array binding signal (z-score)", "setting": "[22]", "value": -0.289}, {"measurement": "glycan array binding signal (z-score)", "setting": "[23]", "value": -0.367}, {"measurement": "glycan array binding signal (z-score)", "setting": "[24]", "value": 0.576}, {"measurement": "glycan array binding signal (z-score)", "setting": "[25]", "value": 0.141}, {"measurement": "glycan array binding signal (z-score)", "setting": "[26]", "value": -0.186}, {"measurement": "glycan array binding signal (z-score)", "setting": "[27]", "value": 2.23}, {"measurement": "glycan array binding signal (z-score)", "setting": "[28]", "value": 0.945}, {"measurement": "glycan array binding signal (z-score)", "setting": "[29]", "value": 4.99}]}]}
